What all share (assay): HT-SELEX; 20 mM HEPES pH 7, 140 mM KCl, 5 mM NaCl, 1 mM K2HPO4, 2 mM MgSO4, 100 uM EGTA, ZnSO4, 0.1% Tween20; room temperature, 1 h; high values mean tight binding
Holding throughout (details): protein: ivt; tags: eGFP (N-terminal); dsDNA, one strand shown

One test has as its target ZNF721 full-length (Homo sapiens, UniProt Q8TF20-2 1-923). In outline: (§1)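 In HEPES/KCl low-stringency buffer with Tween20, a bead-immobilised tagged transcription factor (full-length or DNA-binding-domain fragment, from HEK293 lysate or cell-free extract) was incubated with a randomized 40-base DNA library for 1 h at room temperature. DNA retained after washing was heat-eluted, amplified by PCR over successive cycles and Illumina-sequenced, giving ~3 million 60 bp reads per sample. The reported binding signal, a relative k-mer count in those selected reads, rises with tighter binding.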

In a further test the target is ZNF721 DBD1 (Homo sapiens, UniProt Q8TF20-2 29-461). Summed up:
as §1

The target in a further test is ZNF721 DBD2 (Homo sapiens, UniProt Q8TF20-2 395-923). In outline:
as §1

Sequence of ZNF721 full-length (Q8TF20 other isoform, or with tags, fused parts or gaps): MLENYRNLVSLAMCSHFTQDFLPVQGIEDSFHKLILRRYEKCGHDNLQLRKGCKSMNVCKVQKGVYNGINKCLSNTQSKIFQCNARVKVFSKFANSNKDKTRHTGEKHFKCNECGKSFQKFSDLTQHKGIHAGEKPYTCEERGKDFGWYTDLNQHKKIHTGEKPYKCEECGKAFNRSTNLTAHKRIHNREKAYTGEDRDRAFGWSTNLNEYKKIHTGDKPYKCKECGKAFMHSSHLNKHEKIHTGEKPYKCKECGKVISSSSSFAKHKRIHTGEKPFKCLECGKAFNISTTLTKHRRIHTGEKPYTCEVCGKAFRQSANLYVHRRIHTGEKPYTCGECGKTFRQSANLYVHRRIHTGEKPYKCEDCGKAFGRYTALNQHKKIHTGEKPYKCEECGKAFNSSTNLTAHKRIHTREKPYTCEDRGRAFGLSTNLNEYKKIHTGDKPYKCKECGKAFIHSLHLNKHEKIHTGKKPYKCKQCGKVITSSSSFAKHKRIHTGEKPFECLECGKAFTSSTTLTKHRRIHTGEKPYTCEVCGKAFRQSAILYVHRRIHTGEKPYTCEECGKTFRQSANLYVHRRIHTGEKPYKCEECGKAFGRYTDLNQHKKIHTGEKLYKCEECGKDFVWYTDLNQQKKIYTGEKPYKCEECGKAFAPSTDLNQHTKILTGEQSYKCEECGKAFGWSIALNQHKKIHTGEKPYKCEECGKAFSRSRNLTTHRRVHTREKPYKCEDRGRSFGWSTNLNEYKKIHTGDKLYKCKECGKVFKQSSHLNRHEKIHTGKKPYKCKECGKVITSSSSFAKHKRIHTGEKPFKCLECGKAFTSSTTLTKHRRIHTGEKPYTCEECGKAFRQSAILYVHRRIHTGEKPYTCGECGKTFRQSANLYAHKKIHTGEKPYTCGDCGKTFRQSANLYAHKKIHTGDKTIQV
Sequence of ZNF721 DBD2 (Q8TF20 383-911): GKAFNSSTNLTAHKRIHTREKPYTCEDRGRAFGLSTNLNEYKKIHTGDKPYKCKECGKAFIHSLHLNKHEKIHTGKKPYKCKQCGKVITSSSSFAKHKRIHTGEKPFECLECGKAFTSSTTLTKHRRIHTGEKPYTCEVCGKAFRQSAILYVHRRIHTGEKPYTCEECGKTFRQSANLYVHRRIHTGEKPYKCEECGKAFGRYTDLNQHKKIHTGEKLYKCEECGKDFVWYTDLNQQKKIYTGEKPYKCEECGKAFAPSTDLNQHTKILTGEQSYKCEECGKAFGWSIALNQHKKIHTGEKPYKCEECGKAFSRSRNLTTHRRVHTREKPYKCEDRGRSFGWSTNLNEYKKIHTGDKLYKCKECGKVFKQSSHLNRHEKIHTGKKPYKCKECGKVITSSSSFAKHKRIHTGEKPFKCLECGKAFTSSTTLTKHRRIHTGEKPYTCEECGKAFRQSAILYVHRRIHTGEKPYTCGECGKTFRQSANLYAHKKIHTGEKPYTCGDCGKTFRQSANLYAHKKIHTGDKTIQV
Sequence of ZNF721 DBD1 (Q8TF20 17-449): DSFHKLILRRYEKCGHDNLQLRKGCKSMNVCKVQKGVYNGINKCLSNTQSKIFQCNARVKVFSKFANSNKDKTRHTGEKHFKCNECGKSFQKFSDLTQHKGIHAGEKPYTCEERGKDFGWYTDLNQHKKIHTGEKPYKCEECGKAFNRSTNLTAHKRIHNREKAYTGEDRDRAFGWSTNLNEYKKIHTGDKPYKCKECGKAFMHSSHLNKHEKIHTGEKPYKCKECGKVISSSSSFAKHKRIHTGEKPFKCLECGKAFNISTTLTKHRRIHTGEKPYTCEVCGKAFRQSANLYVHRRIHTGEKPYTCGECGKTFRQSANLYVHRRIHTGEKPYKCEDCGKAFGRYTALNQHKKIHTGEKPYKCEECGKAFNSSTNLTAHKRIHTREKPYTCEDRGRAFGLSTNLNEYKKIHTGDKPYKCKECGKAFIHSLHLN

For the sequence CCCTCCCCGC, the binding signal stood at 0.139 relative 10-mer count with ZNF721 full-length, 0.00555 relative 10-mer count with ZNF721 DBD1 and 0.00995 relative 10-mer count in the test with ZNF721 DBD2.
Turning to CCACGCCACC, the binding signal in the test with ZNF721 full-length amounted to 0.105 relative 10-mer count; with ZNF721 DBD1, 0.00353 relative 10-mer count; with ZNF721 DBD2, 0.00443 relative 10-mer count.
In the same order, the values of CACCCCGCCA are 0.108 relative 10-mer count, 0.00404 relative 10-mer count and 0.00455 relative 10-mer count.
In the same order, the values of ATCCCCACCC are 0.114 relative 10-mer count, 0.00459 relative 10-mer count and 0.00515 relative 10-mer count.
The like results for CCGCCCGCCC were, in that order, 0.136 relative 10-mer count, 0.00495 relative 10-mer count and 0.00192 relative 10-mer count.
In the case of CACGCCCCAC, the binding signal with ZNF721 full-length is 0.11 relative 10-mer count; in the test with ZNF721 DBD1, 0.00326 relative 10-mer count; with ZNF721 DBD2, 0.00455 relative 10-mer count.
Regarding AAAAGCAGTC, the binding signal with ZNF721 full-length came out at 0.111 relative 10-mer count; with ZNF721 DBD1, 0.00225 relative 10-mer count; in the test with ZNF721 DBD2, 0.105 relative 10-mer count.
On to AAAAAGCAGC, for which the binding signal stood at 0.557 relative 10-mer count with ZNF721 full-length, 0.00835 relative 10-mer count in the test with ZNF721 DBD1 and 0.477 relative 10-mer count with ZNF721 DBD2.
The like results for ACCCACCCCG were, in that order, 0.133 relative 10-mer count, 0.00491 relative 10-mer count and 0.00264 relative 10-mer count.
CCCCCTCGCC: the binding signal was 0.123 relative 10-mer count in the test with ZNF721 full-length, 0.0061 relative 10-mer count with ZNF721 DBD1 and 0.00288 relative 10-mer count in the test with ZNF721 DBD2.
In the same order, the values of ACCCCCCCGC are 0.112 relative 10-mer count, 0.00248 relative 10-mer count and 0.003 relative 10-mer count.
Turning to CCGCCCTCCC, the results for the binding signal in the test with ZNF721 full-length, in the test with ZNF721 DBD1 and with ZNF721 DBD2 were 0.148 relative 10-mer count, 0.00642 relative 10-mer count and 0.00252 relative 10-mer count, respectively.
Take GGGGCGGGGA: the figures for the binding signal in the test with ZNF721 full-length, with ZNF721 DBD1 and with ZNF721 DBD2 were 0.131 relative 10-mer count, 0.00633 relative 10-mer count and 0.00264 relative 10-mer count, respectively.
The like results for CCGCCCCCCG were, in that order, 0.128 relative 10-mer count, 0.0039 relative 10-mer count and 0.0024 relative 10-mer count.
For ACCCCGACCC, the binding signal with ZNF721 full-length came out at 0.102 relative 10-mer count; in the test with ZNF721 DBD1, 0.00284 relative 10-mer count; with ZNF721 DBD2, 0.0012 relative 10-mer count.
With CCCACAACCC, the binding signal was 0.106 relative 10-mer count with ZNF721 full-length, 0.00431 relative 10-mer count with ZNF721 DBD1 and 0.00348 relative 10-mer count with ZNF721 DBD2.
The like results for CAGCGTACCC were, in that order, 0.239 relative 10-mer count, 0.00229 relative 10-mer count and 0.41 relative 10-mer count.
The like results for CCACCCTACC were, in that order, 0.115 relative 10-mer count, 0.00688 relative 10-mer count and 0.00839 relative 10-mer count.
The like results for GCCCCACCCC were, in that order, 0.216 relative 10-mer count, 0.00775 relative 10-mer count and 0.00599 relative 10-mer count.
In the case of CCCCACCACA, the binding signal in the test with ZNF721 full-length was determined as 0.148 relative 10-mer count; with ZNF721 DBD1, 0.00505 relative 10-mer count; with ZNF721 DBD2, 0.00527 relative 10-mer count.
As for AAAAAAGCGC, the binding signal with ZNF721 full-length amounted to 0.115 relative 10-mer count; with ZNF721 DBD1, 0.0212 relative 10-mer count; with ZNF721 DBD2, 0.015 relative 10-mer count.
Turning to CGCCCCCCGC, the binding signal in the test with ZNF721 full-length was determined as 0.12 relative 10-mer count; with ZNF721 DBD1 it was 0.00472 relative 10-mer count; in the test with ZNF721 DBD2 it was 0.00384 relative 10-mer count.
In the case of CCCTCCCCTC, the binding signal in the test with ZNF721 full-length is 0.142 relative 10-mer count; in the test with ZNF721 DBD1, 0.00679 relative 10-mer count; with ZNF721 DBD2 it was 0.0129 relative 10-mer count.
Regarding AGCGTCTCCA, the results for the binding signal in the test with ZNF721 full-length, with ZNF721 DBD1 and in the test with ZNF721 DBD2 were 0.271 relative 10-mer count, 0.0472 relative 10-mer count and 0.388 relative 10-mer count, respectively.
Take GCTTCATACA: the binding signal with ZNF721 full-length turned out to be 0.231 relative 10-mer count; with ZNF721 DBD1, 0.318 relative 10-mer count; with ZNF721 DBD2, 0.0018 relative 10-mer count.
As to CCCCCTACCC, the values for the binding signal with ZNF721 full-length, with ZNF721 DBD1 and with ZNF721 DBD2 were 0.155 relative 10-mer count, 0.0072 relative 10-mer count and 0.003 relative 10-mer count, respectively.
The like results for CCCTTCCCCC were, in that order, 0.141 relative 10-mer count, 0.00633 relative 10-mer count and 0.003 relative 10-mer count.
In the same order, the values of AGGATACCCT are 0.106 relative 10-mer count, 0.00527 relative 10-mer count and 0.171 relative 10-mer count.
Consider AGCAGCATAC, for which the binding signal amounted to 0.146 relative 10-mer count with ZNF721 full-length, 0.00179 relative 10-mer count with ZNF721 DBD1 and 0.164 relative 10-mer count with ZNF721 DBD2.
In the same order, the values of CGCCCCCTCC are 0.135 relative 10-mer count, 0.00605 relative 10-mer count and 0.00407 relative 10-mer count.
Consider ACCCCCCAAC, for which the binding signal was 0.103 relative 10-mer count with ZNF721 full-length, 0.00321 relative 10-mer count with ZNF721 DBD1 and 0.00407 relative 10-mer count with ZNF721 DBD2.
The like results for AGGGGGTGGG were, in that order, 0.201 relative 10-mer count, 0.0107 relative 10-mer count and 0.00467 relative 10-mer count.
ACCACCCCGC: the binding signal with ZNF721 full-length came out at 0.104 relative 10-mer count; in the test with ZNF721 DBD1, 0.00358 relative 10-mer count; with ZNF721 DBD2, 0.00252 relative 10-mer count.
With AGCATACCCA, the binding signal in the test with ZNF721 full-length amounted to 0.391 relative 10-mer count; with ZNF721 DBD1, 0.0246 relative 10-mer count; in the test with ZNF721 DBD2, 0.366 relative 10-mer count.
Take AAAAAGGCAT: the binding signal in the test with ZNF721 full-length worked out at 0.188 relative 10-mer count; with ZNF721 DBD1, 0.00266 relative 10-mer count; with ZNF721 DBD2 it was 0.155 relative 10-mer count.
As for CCCCACCACC, the binding signal was found to be 0.447 relative 10-mer count with ZNF721 full-length, 0.0213 relative 10-mer count with ZNF721 DBD1 and 0.00767 relative 10-mer count in the test with ZNF721 DBD2.
Regarding AGCGTCTCCT, the values for the binding signal with ZNF721 full-length, with ZNF721 DBD1 and in the test with ZNF721 DBD2 were 0.109 relative 10-mer count, 0.0353 relative 10-mer count and 0.194 relative 10-mer count, respectively.
Turning to AGCATCCCCA, the results for the binding signal with ZNF721 full-length, with ZNF721 DBD1 and with ZNF721 DBD2 were 0.136 relative 10-mer count, 0.0121 relative 10-mer count and 0.0674 relative 10-mer count, respectively.
In the case of CCCTCCGCCC, the binding signal with ZNF721 full-length was 0.192 relative 10-mer count; in the test with ZNF721 DBD1, 0.00936 relative 10-mer count; with ZNF721 DBD2, 0.00491 relative 10-mer count.
With CCCACCCAAC, the binding signal came to 0.172 relative 10-mer count with ZNF721 full-length, 0.00679 relative 10-mer count with ZNF721 DBD1 and 0.0113 relative 10-mer count in the test with ZNF721 DBD2.
With AAGGGGTGGG, the binding signal was found to be 0.102 relative 10-mer count with ZNF721 full-length, 0.00546 relative 10-mer count with ZNF721 DBD1 and 0.00395 relative 10-mer count with ZNF721 DBD2.
In the same order, the values of CTCCCACCCC are 0.224 relative 10-mer count, 0.0128 relative 10-mer count and 0.00455 relative 10-mer count.
Consider CCCCCTCCAC, for which the binding signal stood at 0.179 relative 10-mer count in the test with ZNF721 full-length, 0.00908 relative 10-mer count with ZNF721 DBD1 and 0.00479 relative 10-mer count with ZNF721 DBD2.
For GCAGCATACC, the binding signal with ZNF721 full-length came to 0.151 relative 10-mer count; with ZNF721 DBD1 it was 0.00147 relative 10-mer count; with ZNF721 DBD2, 0.158 relative 10-mer count.
As for CCCACCTCCC, the binding signal with ZNF721 full-length came to 0.339 relative 10-mer count; with ZNF721 DBD1 it was 0.017 relative 10-mer count; with ZNF721 DBD2 it was 0.00551 relative 10-mer count.
For CTCCCCCCGC, the binding signal is 0.114 relative 10-mer count in the test with ZNF721 full-length, 0.00468 relative 10-mer count with ZNF721 DBD1 and 0.00144 relative 10-mer count with ZNF721 DBD2.
With CCCCTCCCGC, the binding signal in the test with ZNF721 full-length is 0.137 relative 10-mer count; with ZNF721 DBD1 it was 0.00665 relative 10-mer count; in the test with ZNF721 DBD2, 0.00635 relative 10-mer count.
Take CGTCCCCACC: the binding signal in the test with ZNF721 full-length was determined as 0.115 relative 10-mer count; with ZNF721 DBD1 it was 0.00541 relative 10-mer count; in the test with ZNF721 DBD2, 0.00467 relative 10-mer count.
Regarding CCGAAAAAAA, the binding signal in the test with ZNF721 full-length was 0.115 relative 10-mer count; with ZNF721 DBD1, 0.0118 relative 10-mer count; with ZNF721 DBD2, 0.0585 relative 10-mer count.
For the sequence GCTTTTTTTA, the binding signal turned out to be 0.176 relative 10-mer count with ZNF721 full-length, 0.0317 relative 10-mer count with ZNF721 DBD1 and 0.0453 relative 10-mer count with ZNF721 DBD2.
Take ACCCCCCCAC: the binding signal came out at 0.169 relative 10-mer count with ZNF721 full-length, 0.00697 relative 10-mer count in the test with ZNF721 DBD1 and 0.00695 relative 10-mer count in the test with ZNF721 DBD2.
The like results for AGCGTATCCA were, in that order, 0.221 relative 10-mer count, 0.0368 relative 10-mer count and 0.31 relative 10-mer count.
As to TAAAAAAACA, the values for the binding signal with ZNF721 full-length, with ZNF721 DBD1 and with ZNF721 DBD2 were 0.162 relative 10-mer count, 0.00234 relative 10-mer count and 0.134 relative 10-mer count, respectively.
In the same order, the values of CACCCCCCAC are 0.248 relative 10-mer count, 0.0103 relative 10-mer count and 0.00527 relative 10-mer count.
As for AAAAACAAGC, the results for the binding signal in the test with ZNF721 full-length, with ZNF721 DBD1 and with ZNF721 DBD2 were 0.123 relative 10-mer count, 0.0116 relative 10-mer count and 0.0483 relative 10-mer count, respectively.
For GCCCCACCCA, the binding signal stood at 0.13 relative 10-mer count with ZNF721 full-length, 0.00404 relative 10-mer count in the test with ZNF721 DBD1 and 0.00515 relative 10-mer count with ZNF721 DBD2.
For CACCCCCACC, the binding signal with ZNF721 full-length amounted to 0.308 relative 10-mer count; in the test with ZNF721 DBD1, 0.0129 relative 10-mer count; with ZNF721 DBD2 it was 0.0102 relative 10-mer count.
As to CCAAAAAACA, the values for the binding signal with ZNF721 full-length, in the test with ZNF721 DBD1 and with ZNF721 DBD2 were 0.16 relative 10-mer count, 0.00174 relative 10-mer count and 0.185 relative 10-mer count, respectively.
In the case of CAGGGTGGGG, the binding signal with ZNF721 full-length was 0.111 relative 10-mer count; with ZNF721 DBD1, 0.00399 relative 10-mer count; in the test with ZNF721 DBD2, 0.00384 relative 10-mer count.
Take CCCATCCACC: the values for the binding signal with ZNF721 full-length, with ZNF721 DBD1 and in the test with ZNF721 DBD2 were 0.103 relative 10-mer count, 0.00569 relative 10-mer count and 0.00827 relative 10-mer count, respectively.

Source of the values: article PMC13541613, “GHT-SELEX demonstrates unexpectedly high intrinsic sequence specificity and complex DNA binding of many human transcription factors”.
